The values below come from PubChem BioAssay (NCATS).

Values joined by “and” are separate entries in the source; they are usually repeats but may differ in a detail not shown here. Equal values may be shown once. Results filed as inconclusive are left out. More than one record can exist for a structure, and the calls need not agree. Active and inactive are the calls of the source. Unless noted, calls follow the shape of the dose curve; as a rule, active = well fitted curve in the direction sought with a large enough effect; inconclusive = small, poorly fitted or top-dose-only effect, or another doubt; inactive = no such curve, though single readings can be large; an effect the other way counts as inactive or inconclusive.

For one test, the system named is WaGa. In words: qHTS assay to identify novel small-molecules to repurpose for Merkel cell carcinoma treatment (AID 1296009). Also: nearly all actives have a fitted effect of over 60% in size. Also: potency is read from the fitted curve at half-maximal effect. Particulars: MCC and control cell lines, CellTiter-Glo viability, 72 h; series mostly up to 46 µM. Summed up:
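Dose-response viability screen; 72 hr exposure at 37 degree celsius; CellTiter-Glo added, 10 min room temperature, luminescence read; RLUs scaled between no-cell and DMSO wells.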

A further test concerns C33A. In words: Primary qHTS to identify gynecologic anti-cancer compounds using libraries of approved drugs and bioactive compounds (AID 1345084). Also: % is scaled to controls: 0 for no effect and ±100 for the full control effect; nearly all actives have a fitted effect of over 55% in size. The conditions noted are these: Gynecologic cancer cell panel viability, ATPlite luminescence, 48 h; series mostly up to 57.5 µM. Summed up:
(§1)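 48 h compound exposure at 37 C, 5% CO2; five-point qHTS. ATPlite luminescence readout of cell ATP.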

A further test concerns CAOV3. Described as above. The conditions noted are these: Gynecologic cancer cell panel viability, ATPlite luminescence, 48 h; series mostly up to 57.5 µM. Summed up: as §1
On the technique in general: In ATP-based viability assays light output follows the ATP content of the culture.

A further test deals with CASKI. Described as above. Particulars: Gynecologic cancer cell panel viability, ATPlite luminescence, 48 h; series mostly up to 57.5 µM. In outline: as §1
The next test has as its system Es-2. The description is as above. The conditions noted are these: Gynecologic cancer cell panel viability, ATPlite luminescence, 48 h; series mostly up to 57.5 µM. Summed up:
as §1

A further test deals with HeLa. The description is as above. Particulars: Gynecologic cancer cell panel viability, ATPlite luminescence, 48 h; series mostly up to 57.5 µM. Summed up: as §1
A further test concerns Hek293T. The description is as above. The conditions noted are these: Gynecologic cancer cell panel viability, ATPlite luminescence, 48 h, control line for the selectivity index; series mostly up to 57.5 µM. Summed up: as §1
The next test deals with JEG-3. The test is described as above. The conditions noted are these: Gynecologic cancer cell panel viability, ATPlite luminescence, 48 h; series mostly up to 57.5 µM. In outline: as §1
The next test deals with OV90. The description is as above. Particulars: Gynecologic cancer cell panel viability, ATPlite luminescence, 48 h; series mostly up to 57.5 µM. Summed up: as §1
A further test relates to PA-1. Described as above. Particulars: Gynecologic cancer cell panel viability, ATPlite luminescence, 48 h; series mostly up to 57.5 µM. Summed up:
as §1

Another test has as its system SKOV3. Described as above. The conditions noted are these: Gynecologic cancer cell panel viability, ATPlite luminescence, 48 h; series mostly up to 57.5 µM. Summed up: as §1
Another test concerns Tov-21-G. The test is described as above. The conditions noted are these: Gynecologic cancer cell panel viability, ATPlite luminescence, 48 h; series mostly up to 57.5 µM. In outline:
as §1

The subject of the next test is Tov112D. Described as above. The conditions noted are these: Gynecologic cancer cell panel viability, ATPlite luminescence, 48 h; series mostly up to 57.5 µM. Summed up:
as §1

Test [1] can be described thus: Drug repurposing screens with cells derived from glioblastoma tumor samples (AID 1345199). Also: nearly all actives have a fitted effect of over 40% in size. Also: potency is read from the fitted curve at half-maximal effect. As to activity, negative = cell killing: % is scaled to controls: 0 for no effect and ±100 for the full control effect. Particulars: GBM patient neurospheres viability, ATP luminescence, 48 h. In outline: (§2)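 Primary testing used CD133+ neurospheres from four GBM patients, seven concentrations, 48 h exposure and ATP-based viability; confirmation added three slower-growing patient lines.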
A further test deals with astro. Described as above. Particulars: viability, ATP luminescence, 48 h; series mostly up to 45.9 µM. Summed up: as §2
Test [2] addresses Nuclear receptor subfamily 1 group I member 2 (Rattus norvegicus) (UniProt Q9R1A7). In words: qHTS assay for small molecule activators of the rat pregnane X receptor (rPXR) signaling pathway (AID 651751; call rule not given here; also: 0% is about no effect). Particulars: rPXR reporter cells, luciferase (One-Glo), 24 h. A general note: qHTS replaces the single test concentration by a dilution series.
A short description of test [3]: qHTS assay for small molecule activators of the human pregnane X receptor (PXR) signaling pathway (AID 720659; call rule not given here; also: 0% is about no effect).
Test [4] can be described thus: qHTS assay to identify inhibitors of the type 1 interferon - major histocompatibility complex class I in skeletal muscle: Counter screen cell viability and HiBit confirmation (AID 1347412). Also: potency is read from the fitted curve at half-maximal effect. As to activity change, negative = inhibition: % is scaled to controls: 0 for no effect and ±100 for the full control effect. As to all read-outs here: nearly all actives have a fitted effect of over 60% in size. Particulars: iHSKM muscle cells + IFN-b, HiBiT or CellTiter-Glo, 24 h; for activity change, negative = inhibition: at 45.9 µM (top of the series). Summed up: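 CRISPR HLA-B*08:01-HiBit immortalized human myoblasts (C25cl48) stimulated with 4 ng/ml IFN-beta and compounds (12-point 1:3, top 46 uM final) for 24 h at 37 C. Duplicate plates read by HiBit lytic luminescence or CellTiter Glo ATP.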

Setting [5] is: at 45.9 µM (top of the series), tumour line B.
The mark [6] stands for this setting: at 45.9 µM (top of the series), tumour line D.
Where [7] appears, read: at 46.1 µM (top of the series), tumour line C.

Chain of Nuclear receptor subfamily 1 group I member 2 (Rattus norvegicus) (Q9R1A7 whole entry, looked up): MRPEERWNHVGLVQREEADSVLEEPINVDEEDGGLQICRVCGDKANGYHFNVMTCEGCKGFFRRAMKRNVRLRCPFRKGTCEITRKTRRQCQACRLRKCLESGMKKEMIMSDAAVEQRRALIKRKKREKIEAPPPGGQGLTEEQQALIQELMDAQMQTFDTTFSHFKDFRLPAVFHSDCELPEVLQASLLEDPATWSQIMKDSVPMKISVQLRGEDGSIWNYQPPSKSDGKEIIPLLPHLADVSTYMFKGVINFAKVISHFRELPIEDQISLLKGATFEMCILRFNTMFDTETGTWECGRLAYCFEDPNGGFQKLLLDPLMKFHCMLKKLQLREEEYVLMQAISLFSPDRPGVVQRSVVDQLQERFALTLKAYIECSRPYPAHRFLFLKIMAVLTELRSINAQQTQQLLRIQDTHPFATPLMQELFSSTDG

For the molecule `NS(=O)(=O)c1cc(C(=O)O)c(NCc2ccco2)cc1Cl`, the Potency result in the test with WaGa, in the test with C33A, with CAOV3, in the test on CASKI, in the test on Es-2 and in the test on HeLa was “inactive” throughout. The Potency entry in the test on Hek293T, in the test with JEG-3, with OV90, in the test with PA-1, in the test on SKOV3 and with Tov-21-G was “inactive” each time. The Potency result with Tov112D and in the test with astro was “inactive” throughout. Also, the activity, negative = cell killing in [1] (setting [5]) is -8.22% (inactive); in [1] (setting [6]) it was -18.4% (inactive); in [1] (setting [7]), 5.25% (inactive). For the same molecule, the max response in [2] was 7.06% (inactive) and 0.0174% (inactive). Besides, the outcome in test [3] was inactive.
For the molecule `Cc1nccn1CC1CCc2c(c3ccccc3n2C)C1=O` (stereo not drawn), the Potency result in the test with WaGa, in the test with C33A, with CAOV3, in the test with CASKI, in the test with Es-2 and in the test with HeLa was “inactive” in each case. Further, the Potency result in the test on Hek293T, in the test on JEG-3, in the test with OV90, in the test on PA-1, in the test on SKOV3 and in the test with Tov-21-G was “inactive” in each case. The Potency result in the test with Tov112D and in the test on astro was “inactive” each time. In addition, the activity, negative = cell killing in test [1] (at 20 µM (top of the series), tumour line C) was -25.3% (inactive); in [1] (at 21.2 µM (top of the series), tumour line B), -23.2% (inactive); in [1] (setting [5]), -6.55% (inactive); in test [1] (setting [6]), -25.8% (inactive); in test [1] (setting [7]) it was -22.8% (inactive). For the same molecule, the Potency in [1] (tumour line A) was 11.2 µM (active).
`N[C@@H](Cc1cc(I)c(Oc2cc(I)c(O)c(I)c2)c(I)c1)C(=O)O`: the Potency entry in the test with WaGa, in the test on C33A, in the test with CAOV3, in the test on CASKI, with Es-2 and in the test with HeLa was “inactive” throughout. Also, the Potency result with Hek293T, in the test with JEG-3, in the test on OV90, in the test on PA-1, in the test with SKOV3 and in the test with Tov-21-G was “inactive” throughout. Moreover, the Potency result with Tov112D is “inactive”. Besides, the values for the activity, negative = cell killing in test [1] (setting [5]), in test [1] (setting [6]) and in [1] (setting [7]) were -5.58% (inactive), -1.99% (inactive) and -6.06% (inactive), respectively. Also, in test [2], the max response was 4.68% (inactive).
Consider `C[C@@H](N)C1CCC(C(=O)Nc2ccncc2)CC1` (stereo partly drawn), for which the Potency result in the test on WaGa was “inactive”.
Consider `Cc1ccc(Nc2nccc(N(C)c3ccc4c(C)n(C)nc4c3)n2)cc1S(N)(=O)=O`, for which, in [1] (tumour line D), the Potency was 7.08 µM (active).
Take `COc1cc(Nc2c(C#N)cnc3cc(OCCCN4CCN(C)CC4)c(OC)cc23)c(Cl)cc1Cl`: the Potency is 11.1 µM (active) in [4] (HiBiT) and 24.9 µM (active) in test [4] (Viability).
In the case of `Clc1ccc(C(Cn2ccnc2)OCc2ccc(Sc3ccccc3)cc2)c(Cl)c1` (stereo not drawn), the activity change, negative = inhibition in test [4] (HiBiT) was -10.3% (inactive); in test [4] (Viability), -8.18% (inactive).
In the case of `CC1(C)CCC(C)(C)c2cc(NC(=O)c3ccc(C(=O)O)cc3)ccc21`, the figures for the activity change, negative = inhibition in test [4] (HiBiT) and in test [4] (Viability) were 1.95% (inactive) and -0.914% (inactive), respectively.
For `CS(=O)(=O)OCCCCOS(C)(=O)=O`, the max response in test [2] was 1.78% (inactive) and 1.87% (inactive) and -0.923% (inactive).
Turning to `CCCc1cc(=O)[nH]c(=S)[nH]1`, the max response in [2] was -3.12% (inactive) and -0.189% (inactive). The result in test [3] was inactive.
As for `CC(=O)Nc1ccc(O)cc1`, the molecule was classed as inactive in test [3].
`CC1Cc2ccccc2N1NC(=O)c1ccc(Cl)c(S(N)(=O)=O)c1` (stereo not drawn): the Potency entry in the test with WaGa, with C33A, with CASKI, in the test with Es-2, in the test on HeLa and in the test with Hek293T was “inactive” in each case. In addition, the Potency entry in the test on JEG-3, in the test on OV90, in the test on PA-1, with SKOV3, with Tov-21-G and in the test with Tov112D was “inactive” in each case. Besides, in the test on astro, the Potency result was “inactive”.
For `CN(C)c1ccc(O)c2c1C[C@H]1C[C@H]3[C@H](N(C)C)C(=O)C(C(N)=O)=C(O)[C@@]3(O)C(=O)C1=C2O`, the Potency entry in the test on WaGa is “inactive and 18.8 µM (active)”. Further, the Potency result in the test on C33A, with CASKI, in the test with Es-2, in the test with HeLa, in the test on Hek293T and in the test with JEG-3 was “inactive” throughout. The Potency result in the test with OV90, with PA-1, in the test with SKOV3, in the test on Tov-21-G, in the test on Tov112D and in the test with astro was “inactive” each time. The activity, negative = cell killing in test [1] (setting [5]) was -8.81% (inactive) and -14.2% (inactive) and -8.47% (inactive); in test [1] (setting [6]), -14.6% (inactive) and -28.5% (inactive) and -14.2% (inactive); in test [1] (at 46 µM (top of the series), tumour line A), -27.3% (inactive) and -18.4% (inactive); in test [1] (setting [7]) it was -26.9% (inactive) and -29.7% (inactive).
